Compound activity deposited in PubChem by National Center for Advancing Translational Sciences (NCATS).
The list is not random: actives were taken first. Their share in the collection is about 12%.
G9a inh = qHTS Assay for Inhibitors of Histone Lysine Methyltransferase G9a; Histone-lysine N-methyltransferase EHMT2 (Homo sapiens), Q96KQ7; G9a H3K9 monomethylation, AlphaScreen, 2 h; Potency, µM (titrated, usually from 102 µM), for inactives: top-dose activity, negative = inhibition, most hits filed as inhibitors; 8.8% of 350,000 active; also: % is scaled to controls: 0 for no effect and ±100 for the full control effect; nearly all actives have a fitted effect of over 75% in size
Target sequence (Q96KQ7 913-1193 limits assumed): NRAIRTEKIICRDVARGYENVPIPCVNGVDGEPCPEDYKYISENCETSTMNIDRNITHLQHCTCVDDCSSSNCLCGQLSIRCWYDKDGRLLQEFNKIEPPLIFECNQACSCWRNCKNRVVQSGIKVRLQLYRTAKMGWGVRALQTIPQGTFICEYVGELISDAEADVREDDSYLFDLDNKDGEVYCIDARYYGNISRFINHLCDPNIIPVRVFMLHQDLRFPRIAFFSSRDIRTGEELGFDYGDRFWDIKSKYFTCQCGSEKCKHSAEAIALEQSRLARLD
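G9a (20 nM) preincubated 15 min RT with compounds, then 500 nM biotinylated H3K9 peptide and 20 uM SAM added; 2 h RT reaction. Monomethyl-H3K9 product detected by AlphaScreen with anti-H3K9me1 antibody, streptavidin donor and anti-rabbit IgG acceptor beads.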
PLK1 PBD inh = qHTS for Inhibitors of PLK1-PDB (polo-like kinase 1 - polo-box domain): Primary Screen; AID 720504, 2013; 2.8% of 360,000 active; Potency, µM, inactives show max response, negative = inhibition, most hits filed as inhibitors; Plk1 PBD binding of FITC phosphopeptide, fluorescence polarization; also: series mostly up to about 57 µM; % is scaled to controls: 0 for no effect and ±100 for the full control effect; nearly all actives have a fitted effect of over 65% in size
BAZ2B block = qHTS Assay for Inhibitors of BAZ2B. Potency, µM (doses to about 114 µM), inactives show at the top dose activity change, negative = inhibition, hits mostly inhibitors. Bromodomain adjacent to zinc finger domain protein 2B (Homo sapiens), Q9UIF8. AlphaScreen BAZ2B-H3K14Ac peptide displacement. 4.4% of 360,000 active. AID 504333, 2011; also: % is scaled to controls: 0 for no effect and ±100 for the full control effect; nearly all actives have a fitted effect of over 60% in size
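AlphaScreen displacement of biotin-H3(5-23)K14Ac peptide (50 nM final) from BAZ2B (50 nM final) in PBS pH 7.4, 0.01% Tween-20; complex preformed 30 min RT, then compounds (top 110 uM) 30 min RT, beads 20 min dark.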
Sfp PPTase inh = qHTS Assay for Inhibitors of Bacillus subtilis Sfp phosphopantetheinyl transferase (PPTase) | 4'-phosphopantetheinyl transferase ffp (Bacillus subtilis), Q9F4F7 | Biochemical Sfp PPTase activity, qHTS | Potency, µM, for the others: largest response in the series, negative = inhibition, actives largely listed as inhibitors | 3.5% of 310,000 active | AID 1490, 2009;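 also: the enzyme is Sfp with the accession as filed and its product quenches rhodamine fluorescence; 0% = enzyme reaction without inhibitor and -100% = no enzyme wells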
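Compounds were incubated with enzyme (final 15 nM) for 15 min at room temperature before substrate addition started the reaction. Fluorescence at 525 nm excitation, 598 nm emission was recorded immediately and after 30 minutes.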
JMJD2A Tudor inh = qHTS Assay for Inhibitors of JMJD2A-Tudor Domain. 4.4% of 390,000 active. Lysine-specific demethylase 4A (Homo sapiens), O75164. Potency, µM (highest dose often 114 µM), without a hit: at the highest dose activity change, negative = inhibition, usual class: inhibitors. AID 504339, 2011. AlphaScreen JMJD2A-Tudor / H3K4me3 peptide binding; also: % is scaled to controls: 0 for no effect and ±100 for the full control effect; nearly all actives have a fitted effect of over 50% in size
HP1b binding inh = HTS for Inhibitors of HP1-beta Chromodomain Interactions with Methylated Histone Tails; Chromobox protein homolog 1 (Homo sapiens), P83916; AlphaScreen HP1-beta / biotin-H3K9me3 peptide binding; Potency, µM (series often up to 114 µM), for the others: top-dose activity change, negative = inhibition, actives largely listed as inhibitors; 0.56% of 390,000 active; AID 540317, 2011; also: nearly all actives have a fitted effect of over 70% in size
Target sequence (P83916 whole entry, looked up): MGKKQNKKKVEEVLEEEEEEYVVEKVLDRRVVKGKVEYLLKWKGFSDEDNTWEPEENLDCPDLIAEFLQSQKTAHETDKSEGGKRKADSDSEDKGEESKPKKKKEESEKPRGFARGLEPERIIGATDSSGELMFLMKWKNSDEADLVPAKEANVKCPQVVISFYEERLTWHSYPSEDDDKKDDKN
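AlphaScreen: HP1-beta (50 nM) preformed 30 min with biotin-H3(1-18)K9me3 peptide (50 nM) in PBS pH 7.4, 0.01% Tween-20. Compound added for 30 min at RT, then streptavidin donor/nickel chelate acceptor beads (10 ug/mL) for 30 min.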
* marks the source's active call; other numbers are inactive results; ? = inconclusive; . = no result shown; [ ] = dose if it differs, or a comment. Calls follow the shape of the dose curve; as a rule, active = well fitted curve in the direction sought with a large enough effect; inconclusive = small, poorly fitted or top-dose-only effect, or another doubt; inactive = no such curve, though single readings can be large; an effect the other way counts as inactive or inconclusive. Potency is read from the fitted curve at half-maximal effect.

SMILES | G9a inh | PLK1 PBD inh | BAZ2B block | Sfp PPTase inh | JMJD2A Tudor inh | HP1b binding inh
O=C(CSC(=S)N1CCCC1)N1CCN(S(=O)(=O)c2cccc(F)c2)CC1 | -33% | -5% | -5% | . | ? | 33%
O=C(c1ccccc1)N1CCCc2ccccc21 | -1%[59 µM] | 0% | 4% | 14% | 3% | 37%
CCCOc1ccc(C(=O)CCC(=O)NNC(=O)c2cccs2)cc1 | 25%[12.7 µM] | 3% | 0% | . | -2% | 42%
Cc1ccc(Sc2ccc(/C=C3/C(=O)NN(c4ccccc4)C3=O)o2)cc1 | -24%[59 µM] | 6µM* | ? | -5% | ? | 6%
CCCCC/C=C\C/C=C\C/C=C\C/C=C\CCCCCC(=O)NC(C)C(=O)O (stereo not given) | . | . | . | -9% | . | .
NC(=O)c1ccc(N=Nc2c(O)c3ccccc3[nH]c2=O)cc1 | ? | . | ? | -8% | . | .
COc1ccc(C(=O)NCCn2cc(SCC(=O)Nc3ccc4c(c3)OCCO4)c3ccccc32)cc1OC | -4%[59 µM] | . | -31% | . | -29% | -3%
O=C(O)/C=C\C(=O)NNC(=O)c1cc(-c2ccccc2)n[nH]1 | . | -11% | 28µM* | 50µM* | 25µM* | 20%
O=S(=O)(c1ccccc1)N1CCN(S(=O)(=O)N2CCCCCC2)CC1 | 26%[59 µM] | -23% | 2% | 14% | -1% | 32%
Cc1nnc(NC(=O)CSc2cn(CCNC(=O)c3ccccc3)c3ccccc23)s1 | 28µM* | -11% | -3% | -19% | -15% | 48%
CCc1c(C)sc(NC(=S)N2CCN(C(=O)C3CCCO3)CC2)c1C(=O)OC (stereo not given) | 50µM* | -12% | ? | -24% | ? | ?
CCNc1nc(NCC)nc(N(C#N)C(C)C)n1 | 12% | -1% | 0% | 10% | -11% | -3%
O=C(COc1ccccc1F)Nc1cc(S(=O)(=O)Nc2cccc(Cl)c2)ccc1O | ? | 24µM* | 10% | . | -22% | -13%
O=C(COC(=O)Cc1ccc(S(=O)(=O)N2CCOCC2)s1)Nc1ccc(F)cc1F | . | 4% | . | . | -8% | 42%
Cc1cccc(N2CC(C(=O)Nc3nnc(SCCN4CCOCC4)s3)CC2=O)c1 (stereo not given) | ? | -28% | 7% | ? | -36% | 5%
O=C(CSc1nnc(-c2cccc(Cl)c2)o1)Nc1ccc2c(c1)OCCO2 | -5%[59 µM] | -2% | 1% | -15% | -5% | 28%
CN(C)c1cccc(NC(=O)CCc2ccccc2)c1 | 3.2µM* | -19% | ? | 1% | 12%[11.4 µM] | ?
CCc1ccc(CN(C(=O)c2nc(SC)ncc2Cl)C2CCS(=O)(=O)C2)cc1 (stereo not given) | -27%[59 µM] | . | -6% | . | -12% | 23%
COc1ccc(C(=O)NC(C)Cc2c[nH]c3ccccc23)cc1 (stereo not given) | . | 4% | . | . | . | .
COc1ccc(/C=C2/NC(=O)N(CC(=O)Nc3cccc(C)c3)C2=O)cc1O | 19%[59 µM] | -7% | -3% | -6% | -2% | 34%
O=C(N/N=C/c1ccc(N2CCOCC2)s1)c1ccccc1Br | ? | -5% | -26% | 35µM* | -9% | 23%
Cc1ccc(-n2c(-c3cnccn3)n[nH]c2=S)cc1 | 7.9µM* | 1% | 79µM* | 56µM* | 8.9µM* | 36%
Fc1ccc(CN2CCN(c3ncccn3)CC2)cc1 | 10µM* | 4% | ? | -14% | 10µM* | ?
Brc1cccc(OCCSc2ncccn2)c1 | 57%[59 µM] | 13µM* | 77% | -8% | ? | 181%
O=C(Nc1nc(-c2ccccc2)ns1)c1ccncc1 | . | 8.4µM* | 3% | -5% | -18%[11.4 µM] | 19%
SMILES | G9a inh | PLK1 PBD inh | BAZ2B block | Sfp PPTase inh | JMJD2A Tudor inh | HP1b binding inh
c1ccc(Cn2nnc3c(Nc4ccc5c(c4)OCO5)nc(C4CC4)nc32)cc1 | -18%[59 µM] | -1% | ? | 89µM* | -35% | 7%
N#Cc1nc(-c2cccs2)oc1NCC1CCCO1 (stereo not given) | 21%[12.7 µM] | 2% | 1% | 13% | -14% | 22%
CCc1ccccc1NC(=O)Cn1nnc(C(=O)Nc2ccc(OC)c(OC)c2)c1N | -4%[59 µM] | . | 7%[57.1 µM] | . | 1% | 25%
CN(C)c1cccc(C(=O)OCC(=O)N(C)c2ccccc2)c1 | -15% | -17% | ? | -9% | ? | -23%
COc1ccccc1CNC(=O)COC(=O)CNS(=O)(=O)c1ccc(C)cc1 | 71µM* | -7% | -26% | 28µM* | -19% | 9%
COc1ccc(N2CCN(C(=O)c3cn(C4CCCCC4)c(=O)c4c3c3ccccc3n4C)CC2)cc1 | 10µM* | . | 7.1µM* | . | ? | ?
COc1cccc(CN(C(=O)/C=C/c2ccco2)C2CCS(=O)(=O)C2)c1 (stereo not given) | 18µM* | -12% | -29% | 25µM* | -19% | 10%
CCn1c(C)cc2c(c1=O)C(c1ccncc1)C(C#N)=C(N)O2 (stereo not given) | 40µM* | -6% | 6% | 3% | 2% | 33%
COc1ccc(C(=O)Nc2ccc(N3CCCCCC3)cc2)cc1S(=O)(=O)N1CCOCC1 | ? | 1% | 28µM* | . | 7.1µM* | ?
O=C(CCCN1C(=O)c2cccc3cccc(c23)C1=O)N1CCN(c2ccc(F)cc2)CC1 | ? | -12% | -37% | -7% | -23%[57.1 µM] | 2%
O=[N+]([O-])c1ccc(NC(=S)N2CCc3ccccc32)cc1 | 35µM* | -16% | ? | -1% | ? | -16%
Cc1ccc(NC(=O)CSCC(=O)Nc2cc(C(F)(F)F)ccc2N2CCOCC2)cc1 | -53% | 4% | 3% | . | -8% | 39%
COc1ccc(NC(=O)c2cc(OCCCN(C)C)nn2Cc2ccccc2)cc1 | . | . | . | -16% | . | .
COC(=O)CCC(=O)Oc1ccc(OC(=O)CCC(=O)OC)cc1 | 50µM* | . | -2% | 5% | . | .
COc1ccc2c(c1O)-c1ccccc1CCN(C)C2 | -46%[59 µM] | -2% | -17% | 15% | -13% | 28%
Nc1ncn(C2O[C@H](CO)[C@@H](O)[C@H]2O)c(=O)n1 (stereo not given in full) | 11%[59 µM] | . | 44% | . | . | .
O=C(CCCc1ccc(-c2ccccc2F)cc1)Nc1ccc(O)cc1 | . | . | . | 21% | . | .
CN(C)CCNC(=S)Nc1ccc(-c2nc3ccccc3[nH]2)cc1 | 50µM* | -10% | -8% | 2% | -15% | 55%
